Experimental data: PubChem BioAssay
Active and inactive are the calls of the source.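 The calls were made as follows, unless noted: active = inhibition above 20% together with a positive visual image hit; inconclusive = visual image hit but inhibition not above 20%; inactive = no visual image hit.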

What was measured:
[1] = inhibitors of TNFa-induced NFkB p65 translocation, primary screen, imaging, HUVEC, MLSMR starter and 10KST1 sets (AID 438); details: HUVEC TNFa-induced p65 nuclear translocation; cell count: measured here: nuclei count (cytotoxicity indicator), at 2.08 µM; inhibition: at 2 µM, stronger effect = higher value, 0% TNFa-plus-vehicle, 100% no-TNFa wells;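 also: compound added about 3h40 before a 20 min TNFalpha stimulation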;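 as to inhibition: signal is the nuclear over cytoplasmic p65 intensity ratio per well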
[2] = inhibitors of mutant huntingtin aggregation, primary screen, imaging, exon1htt(103Q)mCFP cells, high-content imaging (AID 483;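 active = visual image review flags a hit and inhibition of aggregation exceeds 20%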;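 also: compound exposure lasted 3 days before fixation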;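 as to nuclei count: percent of the per-plate median nuclei count of sample wells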); details: exon1htt(103Q)mCFP cell line, aggregate imaging, at 2 µM; inhibition of aggregation: stronger effect = higher value; nuclei count: measured here: cell count, toxicity
[3] = inhibitors of E-selectin induction by TNFa, primary screen, imaging, HUVEC, immunofluorescence, MLSMR starter and 10KST1 sets (AID 487;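 active = visually confirmed hit in the image check and inhibition above 20%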;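 as to inhibition: signal is fraction of cell area covered by stained E-selectin grains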;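 as to nuclei count: 100% = median nuclei count of all wells on the same plate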); details: HUVEC TNFalpha-induced E-selectin immunofluorescence imaging, at 2 µM; inhibition: stronger effect = higher value; nuclei count: measured here: cell number, toxicity
[4] = target: Voltage-gated potassium channel subunit beta-2 (Rattus norvegicus) (UniProt P62483); assay: KvBeta enzyme negative modulators, primary screen, biochemical, NADPH fluorescence (AID 622;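 active = fluorescence slope higher than the sample average by over 3 SD, cut at about -0.22 in these data, passing the limit was not always enough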;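 also: slope of raw intensity against log time taken from 70 to 1610 s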); details: recombinant KvBeta, 4-cyanobenzaldehyde reduction, at 10 µM, stronger effect = higher value
[5] = target: Voltage-gated potassium channel subunit beta-2 (Rattus norvegicus) (UniProt P62483); assay: KvBeta positive modulators, primary screen, biochemical, NADPH fluorescence (AID 623;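 active = NADPH fluorescence slope more negative than the mean of all samples by about 3 SD, 99.7% confidence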;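 also: fluorescence intensity change per second fitted from 20 to 320 s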); details: Recombinant KvBeta, NADPH fluorescence decrease slope, 10 min; at 10 µM; stronger effect = lower value
[6] = target: Alpha-2C adrenergic receptor (Homo sapiens) (UniProt P18825); assay: modulators of alpha2C/GIRK thallium flux, primary screen, cell-based, HEK293 alpha2C/GIRK1/2 (AID 624;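 active = fluorescence slope after compound addition differing from the mean of all screened samples at 99.7% confidence, in either direction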;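 also: slope of fluorescence ratio to pre-addition baseline per second over 15 to 24 s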); details: thallium flux BTC fluorescence, at 10 µM, actives lie on both sides
[7] = inhibitors of Sendai virus-induced IRF3 signaling, primary screen, TLR/RLR signaling modifier project, cell-based, Sendai virus stimulus, luciferase, 10K MLSCN set (AID 602276;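 active = inhibition at or above 50% at 10 µM; inactive = inhibition below 50%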;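 also: firefly luciferase from ISG56 promoter only with Renilla not read in this screen; 0% = Sendai virus plus DMSO and 100% = medium plus DMSO without virus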); details: HEK293 RL24 IRF3 luciferase reporter, at 10 µM, stronger effect = higher value
[8] = inhibitors of poly I:C-induced TLR3 signaling, primary screen, cell-based, poly I:C stimulus, luciferase, 10K MLSCN set (AID 602277;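 active = inhibition of the reporter signal at or above 50%; inactive = inhibition below 50%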); details: HEK293-TLR3 RL24 IRF3 luciferase reporter, at 10 µM, stronger effect = higher value

Chain of Alpha-2C adrenergic receptor (Homo sapiens) (P18825 whole entry, looked up): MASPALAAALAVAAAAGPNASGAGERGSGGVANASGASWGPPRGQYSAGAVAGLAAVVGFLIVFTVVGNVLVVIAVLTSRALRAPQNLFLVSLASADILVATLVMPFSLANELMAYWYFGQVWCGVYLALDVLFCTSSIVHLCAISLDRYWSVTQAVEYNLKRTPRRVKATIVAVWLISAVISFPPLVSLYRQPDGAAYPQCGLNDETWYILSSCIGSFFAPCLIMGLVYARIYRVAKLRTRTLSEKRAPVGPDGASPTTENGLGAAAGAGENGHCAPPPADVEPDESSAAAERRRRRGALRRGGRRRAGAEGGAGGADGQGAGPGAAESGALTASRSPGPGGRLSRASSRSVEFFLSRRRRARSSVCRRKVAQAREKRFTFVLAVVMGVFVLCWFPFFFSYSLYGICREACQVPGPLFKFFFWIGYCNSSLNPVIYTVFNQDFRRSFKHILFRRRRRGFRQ
Chain of Voltage-gated potassium channel subunit beta-2 (Rattus norvegicus) (P62483 whole entry, looked up): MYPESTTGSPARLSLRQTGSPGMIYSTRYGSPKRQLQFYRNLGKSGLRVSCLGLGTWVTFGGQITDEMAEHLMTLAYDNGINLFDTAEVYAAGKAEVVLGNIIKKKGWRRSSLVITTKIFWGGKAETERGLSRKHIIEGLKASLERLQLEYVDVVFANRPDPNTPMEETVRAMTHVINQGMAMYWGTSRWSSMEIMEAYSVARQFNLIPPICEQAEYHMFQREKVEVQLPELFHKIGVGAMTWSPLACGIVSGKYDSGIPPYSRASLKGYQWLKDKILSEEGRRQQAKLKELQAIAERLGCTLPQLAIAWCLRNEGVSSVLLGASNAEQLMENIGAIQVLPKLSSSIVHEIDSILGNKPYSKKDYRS

| Structure (SMILES) | cell count [1] | inhibition [1] | inhibition of aggregation [2] | nuclei count [2] [%] | inhibition [3] | nuclei count [3] [%] | fluorescence slope [4] | NADPH fluorescence slope [5] | slope [6] | inhibition [7] | inhibition [8] |
| --- | --- | --- | --- | --- | --- | --- | --- | --- | --- | --- | --- |
| Cc1nc(NC(=O)C23CCC(C)(C(=O)O2)C3(C)C)sc1C (configuration not stated) | 595 | -13.1% (inactive) | 15.4% (inactive) | 105 | -22.1% (inactive) | 106 | -0.462 (inactive) | 8.7e-06 (inactive) | 0.00641 (inactive) | 12.9% (inactive) | 29.5% (inactive) |
| O=C(CN1C(=O)CCS(=O)(=O)c2ccccc21)Nc1cccc(F)c1 | 383 | -6.8% (inactive) | -2.1% (inactive) | 113 | -27.1% (inactive) | 135 | -0.335 (inactive) | -4.5e-05 (inactive) | 0.00547 (inactive) | 1.07% (inactive) | 10.8% (inactive) |
| CCOC(=O)c1ccc(S(=O)(=O)NC2CCCCCCC2)n1C | 583 | -1% (inactive) | 3% (inactive) | 95.7 | -42.2% (inactive) | 123 | -0.614 (inactive) | 5e-06 (inactive) | 0.00591 (inactive) | 17.3% (inactive) | 23.7% (inactive) |
| CCOC(=O)CNC(=O)Nc1nnc(-c2ccc(OCC)cc2)o1 | 486 | -30.9% (inactive) | 3.3% (inactive) | 91.3 | -12.6% (inactive) | 103 | -0.591 (inactive) | 2.1e-05 (inactive) | 0.00589 (inactive) | -14.6% (inactive) | -13.9% (inactive) |
| CN(CCc1ccccn1)C(=O)CCNC(=O)Cn1cnc2ccccc2c1=O | 202 | -7.4% (inactive) | -4.7% (inactive) | 99.5 | -6.6% (inactive) | 110 | -0.611 (inactive) | 1.1e-05 (inactive) | 0.00589 (inactive) | 13.8% (inactive) | 14.4% (inactive) |
| CCc1ccc(CNCc2cccnc2)cc1 | 273 | -1.6% (inactive) | 18% (inactive) | 101 | -19.3% (inactive) | 116 | -0.464 (inactive) | -3e-05 (inactive) | 0.00429 (inactive) | 3.34% (inactive) | 18.6% (inactive) |
| CCOC(=O)CSc1nnc(CCc2nc3ccccc3[nH]2)n1C | 349 | -1% (inactive) | 23.8% (inactive) | 73 | 12.7% (inactive) | 93.2 | -0.441 (inactive) | -2.8e-05 (inactive) | 0.00684 (inactive) | -7.44% (inactive) | 100% (active) |
